From PubChem BioAssay AID588591 (National Center for Advancing Translational Sciences (NCATS), 2011)
Among all 390,000 compounds or so, about 4,700 (1.2%) were called active. Not shown: some 4% with an inconclusive outcome. What follows is part of a selection rich in actives, with near analogues and random picks from the rest. Unmarked numbers belong to inactive results. Calls come from the whole dose curve; as a rule, active = well fitted inhibition curve with a large enough effect; inconclusive = small, poorly fitted or top-dose-only effect, or another doubt; inactive = no such curve, though single readings can be large or run the other way.

target: DNA polymerase eta (Homo sapiens) (UniProt Q9Y253); experiment: qHTS for Inhibitors of Polymerase Eta; conditions: recombinant Pol eta, fluorescent DNA replication assay; series mostly up to 114 µM; activity change, negative = inhibition: at the top concentration
From the text: The Y-family of DNA polymerases, such as Pol eta, are specifically involved in DNA repair. Pol eta copies undamaged DNA with a lower fidelity than other DNA-directed polymerases. However, it accurately replicates UV-damaged DNA; when thymine dimers are present, this polymerase inserts the complementary nucleotides in the newly synthesized DNA, thereby bypassing the lesion and suppressing the mutagenic effect of UV-induced DNA damage. […] Thus, while pol eta's (and most likely iota's) normal function is to protect humans against the deleterious consequences of DNA damage, under certain conditions they can have deleterious effects on human health. As a consequence, we propose to utilize a high throughput replication assay to identify small molecule inhibitors of pol eta. In a collaboration between the National Institute of Child Health & Human Development (NICHD) and NIH Chemical Genomics Center, a high-throughput, fluorescent screen was developed to screen the NIH Molecular Libraries Small Molecule Repository (MLSMR). This screen is used to identify inhibitors of pol eta. NIH Chemical Genomics Center [NCGC] NIH Molecular Libraries Probe Centers Network [MLPCN] MLPCN Grant: MH090825 Assay Submitter (PI): Roger Woodgate, NICHD)
Three microliters of reagents (buffer in column 3 and 4 as negative control and 10 nM Pol eta in columns 1, 2, and 5-48) were dispensed into a 1,536-well black solid-bottomed plate. Compounds (23 nL) were transferred via Kalypsys pin tool equipped with 1536-pin array. The plates were then incubated for 15 min at room temperature, and 1 µL substrate (50 nM final concentration) was added to start the reaction and kinetically read twice at 0 min and 10 min on the Viewlux reader
% is set by controls: 0 for no effect and ±100 for the full control effect; potency is the fitted concentration of half-maximal effect.

Chain of DNA polymerase eta (Homo sapiens) (Q9Y253 whole entry, looked up): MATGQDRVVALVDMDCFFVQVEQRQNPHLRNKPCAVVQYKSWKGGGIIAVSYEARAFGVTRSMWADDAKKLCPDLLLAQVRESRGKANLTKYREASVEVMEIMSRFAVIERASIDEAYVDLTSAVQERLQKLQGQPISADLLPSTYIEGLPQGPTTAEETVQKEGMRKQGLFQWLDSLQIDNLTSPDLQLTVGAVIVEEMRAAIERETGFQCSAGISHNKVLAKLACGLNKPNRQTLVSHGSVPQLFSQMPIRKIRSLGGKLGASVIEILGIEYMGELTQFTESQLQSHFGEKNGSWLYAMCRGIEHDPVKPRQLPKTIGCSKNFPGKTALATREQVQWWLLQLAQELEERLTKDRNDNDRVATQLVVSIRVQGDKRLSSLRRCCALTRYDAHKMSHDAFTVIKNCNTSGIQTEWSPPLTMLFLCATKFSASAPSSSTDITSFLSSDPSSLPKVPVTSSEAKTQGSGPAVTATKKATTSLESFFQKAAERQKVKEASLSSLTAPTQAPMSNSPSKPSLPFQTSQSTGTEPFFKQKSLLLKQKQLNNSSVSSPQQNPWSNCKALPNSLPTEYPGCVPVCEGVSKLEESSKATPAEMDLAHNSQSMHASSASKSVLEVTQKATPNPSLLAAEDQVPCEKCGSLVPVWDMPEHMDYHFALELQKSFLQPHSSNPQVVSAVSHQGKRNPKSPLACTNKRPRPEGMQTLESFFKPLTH

SMILES	activity change, negative = inhibition	Potency
CSc1nnc(SCc2nc3sc(C(=O)O)c(C)c3c(=O)[nH]2)s1		3.16 µM (active)
COc1ccc(OC)c(NC(=O)c2ccc3c(c2)C(=O)N(c2ccc(OC(C)=O)cc2)C3=O)c1	-19%	
COc1ccc2c(c1)c(N1CCCC1=O)c(C(=O)Nc1ccc(OC)c(Cl)c1)n2C	-3.83%	
COc1cccc(-n2c(=O)c3c(C)c(C(=O)N(C)C)sc3n(Cc3cccc(C)c3)c2=O)c1	-8.38%	
NS(=O)(=O)c1cc(C(=O)OCC(=O)NNC(=O)c2ccccc2)ccc1Cl	-1.41%	
CCOC(=O)c1ccc(NC(=O)CCn2cnnn2)cc1	-12%	
COCCCNc1nc2c(-c3cccc(C(F)(F)F)c3)nnn2c2ccccc12	-9.1%	
O=C(/C=C/c1ccc([N+](=O)[O-])o1)NNC(=O)c1ccc(F)cc1		79.4 µM (active)
O=C(Cc1ccc(S(=O)(=O)N2CCCC2)s1)NC1CCCCCC1		14.1 µM (active)
CCCCN(C)S(=O)(=O)c1ccc(C(=O)Nc2sc3c(c2C(N)=O)CC(C)(C)NC3(C)C)cc1	5.33%	
NC1CCN(O)C1=O (centres undefined)	-4.61% [at 57.1 µM]	
CCN(C(=O)c1sc2cc(OC)ccc2c1Cl)c1ccccc1	-18.2%	
CCc1ccc(NC(=O)CN2C(=O)CCSc3ccc(S(=O)(=O)N4CCCC4)cc32)cc1	-14.4%	
CCn1c2ccccc2c2nnc(N3CCN(c4cc(C)ccc4C)CC3)nc21	12.8%	
CCc1ccc(NC(=O)c2sc3nc4c(cc3c2N)CN(CC)CC4)cc1	4.03%	
COC(=O)c1cc(S(=O)(=O)N2CCN(c3cc(Cl)ccc3C)CC2)c[nH]1	-31.5%	
Cn1nc(-c2ccccc2)c(-c2ccccc2)c(C(=O)Nc2ccc(S(N)(=O)=O)cc2)c1=O	-13.8%	
COc1ccc(C(=O)Nc2cccc(C(=O)OCc3cc(=O)n4c5c(sc4n3)CCCC5)c2)cc1	-3.82%	
COc1ccc(CNc2nc(-c3ccc(Cl)cc3)nn2C(=O)c2ccccc2)cc1	-13.5%	
C=CCn1c(=O)c(C(=O)NCc2ccc3c(c2)OCO3)c(O)c2ccccc21	-4.62%	
Cc1ccc(C(=O)c2ccc(N3CCN(C)CC3)c([N+](=O)[O-])c2)cc1	-11.6%	
COc1ccc2cc(-c3nc(Cl)c4c5c(sc4n3)CC(C)CC5)c(=O)oc2c1 (centres undefined)	-7.52%	
COc1ccc(NC(=O)C(=O)NCc2ccco2)cc1	1.33%	
COc1ccc(-c2nc3c(c(SCC(=O)Nc4ccc(C(=O)O)cc4)n2)Cc2ccccc2O3)cc1		7.94 µM (active)
CCCN1C(=O)C(O)(CC(=O)c2ccc(CC)cc2)c2cc(Br)ccc21 (centres undefined)	-2.45%	

SMILES	activity change, negative = inhibition	Potency
C=CC1(C)CC(=O)C2(O)C(C)(O1)C(OC(C)=O)C(O)C1C(C)(C)CCC(O)C12C (centres undefined)	-5.73% [at 57.1 µM]	
COc1ccc(CCNS(=O)(=O)c2cc(-c3cc(C)no3)ccc2C)cc1OC	-9.95%	
Cc1ccccc1NC(=O)Cn1cc(C(=O)c2cccs2)c2ccccc21	-17.3%	
Cc1oc2ccc(O)c(CN3CCOCC3)c2c1C(=O)Nc1cccc(Cl)c1C	-14.5%	
NC1=CC(=O)C(=O)c2cccnc21		8.91 µM (active)
CCN(CC)c1ccc(NC(=O)Cn2nc3c(cc2=O)CCCC3)c(C)c1	-11.4%	
CC1CCN(C(=O)COC(=O)CCC(=O)c2cccs2)CC1	-13.2%	
CC1CCN(c2ccc(C(=O)NCc3ccc4c(c3)OCO4)cc2[N+](=O)[O-])CC1	-26.9%	
COc1ccc(Cn2ccnc2SCC(=O)Nc2ccc3c(c2)OCO3)cc1	-9.75%	
COc1cc2c(=O)c(S(=O)(=O)c3ccc(C(C)C)cc3)cn(Cc3ccccc3C)c2cc1OC	-6.1%	
CC(=O)Nc1ccc(NC(=O)c2cc3sccc3n2Cc2ccc(F)cc2)cc1	-25.1%	
Cc1ccc(S(=O)(=O)/N=S(\C)C(C)C)cc1 (centres undefined)	-17.2%	
O=C(O)c1cc(S(=O)(=O)Nc2ccc3cn[nH]c3c2)ccc1Br		50.1 µM (active)
CCN(CC)CCCC(C)n1c2nc(=O)[nH]c(=O)c-2nc2cc(Cl)ccc21 (centres undefined)		31.6 µM (active)
Cc1ccc(-c2nn(-c3ccccc3)cc2/C=C2\SC(=S)N(CCCCCC(=O)O)C2=O)o1		44.7 µM (active)
Cc1ccc(S(=O)(=O)c2c(Nc3cccc(Cl)c3)sc(C(=O)c3ccc4c(c3)OCO4)c2N)cc1	-12.3%	
CC(C)(CNC(=O)c1ccc(Cl)c(S(=O)(=O)N2CCc3ccccc3C2)c1)N1CCOCC1	-5.08%	
Cc1ccccc1CSc1nc(-c2ccccc2)nc2c1Cc1c(CO)cnc(C)c1O2	-10.2%	
CCSc1nnc2c(n1)OC(c1ccc(OCC(=O)O)cc1)Nc1ccccc1-2 (centres undefined)	-7.62%	
COc1ccccc1CNC(=O)c1ccccc1NC(=O)c1nsc2ccccc12	4.12%	
O=C(CS(=O)(=O)c1cccc2nsnc12)N1CCN(c2cccc(Cl)c2)CC1	-10.8%	
CCc1cccc(NC(=O)c2cnc(N3CCOCC3)c3ccccc23)c1	-24.7%	
Cc1cccc2c1-c1sc(C(=O)Nc3ccc(F)cc3F)cc1CO2	-2.34%	
O=C(CN1CCN(S(=O)(=O)/C=C/c2ccccc2)CC1)NC(=O)NCc1ccco1		79.4 µM (active)
